In the supplement of paper PMC7411054:
Where a name gives a salt, the structure may show the parent alone.

How the values were obtained:
Conditions in all cases: treatment time: 24 h
A549-ACTB-RAB5A [1] = experiment: phenotypically active (imaging signature differs from DMSO and reproducible) at any of 0.3-9 uM (binary (1 = active, 0 = inactive)); higher = active
Method in brief: (§1)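 After 24 h at 0.3, 1, 3 or 9 µM, with four wells per treatment, fifteen gene-edited A549, HepG2 and WPMY1 reporter lines carrying BFP, GFP and RFP/FusionRed were imaged live. Each well's live-cell features were expressed relative to solvent control wells. Deviation required ≥3 of 4 wells past the 95th percentile of control Euclidean distances, and reproducibility a median replicate Pearson correlation over the 95th percentile of non-replicates. Phenotypic activity rested on both.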

A549-CANX-COX4 = experiment: as above
Method in brief: as §1

A549-GM130-SQSTM1 [2] = experiment: as above
Method in brief: as §1

A549-TP53BP1-CLTA = experiment: as above
Method in brief: as §1

A549-TUBA1B-RELA [3] = experiment: as above
Method in brief: as §1

HepG2-ACTB-RAB5A = experiment: as above
Method in brief: as §1

HepG2-CANX-COX4 [4] = experiment: as above
Method in brief: as §1

HepG2-GM130-SQSTM1 = experiment: as above
Method in brief: as §1

HepG2-TP53BP1-CLTA [5] = experiment: as above
Method in brief: as §1

HepG2-TUBA1B-RELA = experiment: as above
Method in brief: as §1

WPMY1-ACTB-RAB5A = experiment: as above
Method in brief: as §1

WPMY1-CANX-COX4 = experiment: as above
Method in brief: as §1

WPMY1-GM130-SQSTM1 = experiment: as above
Method in brief: as §1

WPMY1-TP53BP1-CLTA = experiment: as above
Method in brief: as §1

WPMY1-TUBA1B-RELA = experiment: as above
Method in brief: as §1

A549-ACTB-RAB5A [6] = experiment: lowest phenotypically active concentration; higher = less potent
Method in brief: as §1

A549-GM130-SQSTM1 [7] = experiment: as above
Method in brief: as §1

A549-TUBA1B-RELA [8] = experiment: as above
Method in brief: as §1

HepG2-CANX-COX4 [9] = experiment: as above
Method in brief: as §1

HepG2-TP53BP1-CLTA [10] = experiment: as above
Method in brief: as §1

NCC1(CC(=O)O)CCCCC1 [gabapentin]
inactive: phenotypically active (A549-ACTB-RAB5A [1]) 0 | phenotypically active (A549-CANX-COX4) 0 | phenotypically active (A549-GM130-SQSTM1 [2]) 0 | phenotypically active (A549-TP53BP1-CLTA) 0 | phenotypically active (A549-TUBA1B-RELA [3]) 0 | phenotypically active (HepG2-ACTB-RAB5A) 0 | phenotypically active (HepG2-CANX-COX4 [4]) 0 | phenotypically active (HepG2-GM130-SQSTM1) 0 | phenotypically active (HepG2-TP53BP1-CLTA [5]) 0 | phenotypically active (HepG2-TUBA1B-RELA) 0 | phenotypically active (WPMY1-ACTB-RAB5A) 0 | phenotypically active (WPMY1-CANX-COX4) 0 | phenotypically active (WPMY1-GM130-SQSTM1) 0 | phenotypically active (WPMY1-TP53BP1-CLTA) 0 | phenotypically active (WPMY1-TUBA1B-RELA) 0

COc1ccc(C(=O)OC2C[C@H]3CC[C@H](C2)N3C)cc1OC (stereo not given in full) [Convolamine hydrochloride]
inactive: phenotypically active (A549-ACTB-RAB5A [1]) 0 | phenotypically active (A549-CANX-COX4) 0 | phenotypically active (A549-GM130-SQSTM1 [2]) 0 | phenotypically active (A549-TP53BP1-CLTA) 0 | phenotypically active (A549-TUBA1B-RELA [3]) 0 | phenotypically active (HepG2-ACTB-RAB5A) 0 | phenotypically active (HepG2-CANX-COX4 [4]) 0 | phenotypically active (HepG2-GM130-SQSTM1) 0 | phenotypically active (HepG2-TP53BP1-CLTA [5]) 0 | phenotypically active (HepG2-TUBA1B-RELA) 0 | phenotypically active (WPMY1-ACTB-RAB5A) 0 | phenotypically active (WPMY1-CANX-COX4) 0 | phenotypically active (WPMY1-GM130-SQSTM1) 0 | phenotypically active (WPMY1-TP53BP1-CLTA) 0 | phenotypically active (WPMY1-TUBA1B-RELA) 0

C/C=C1\CN2CC[C@]34c5cc(OC)ccc5N5C(=O)C(O)OC[C@@H]([C@H]53)[C@H]1C[C@H]24 (stereo not given in full) [10-Methoxy-o-demethyltsilanine]
inactive: phenotypically active (A549-ACTB-RAB5A [1]) 0 | phenotypically active (A549-CANX-COX4) 0 | phenotypically active (A549-GM130-SQSTM1 [2]) 0 | phenotypically active (A549-TP53BP1-CLTA) 0 | phenotypically active (A549-TUBA1B-RELA [3]) 0 | phenotypically active (HepG2-ACTB-RAB5A) 0 | phenotypically active (HepG2-CANX-COX4 [4]) 0 | phenotypically active (HepG2-GM130-SQSTM1) 0 | phenotypically active (HepG2-TP53BP1-CLTA [5]) 0 | phenotypically active (HepG2-TUBA1B-RELA) 0 | phenotypically active (WPMY1-ACTB-RAB5A) 0 | phenotypically active (WPMY1-CANX-COX4) 0 | phenotypically active (WPMY1-GM130-SQSTM1) 0 | phenotypically active (WPMY1-TP53BP1-CLTA) 0 | phenotypically active (WPMY1-TUBA1B-RELA) 0

CC(C)CC(N(C)C)C1(c2ccc(Cl)cc2)CCC1 (stereo not given) [sibutramine]
inactive: phenotypically active (A549-ACTB-RAB5A [1]) 0 | phenotypically active (A549-CANX-COX4) 0 | phenotypically active (A549-GM130-SQSTM1 [2]) 0 | phenotypically active (A549-TP53BP1-CLTA) 0 | phenotypically active (A549-TUBA1B-RELA [3]) 0 | phenotypically active (HepG2-ACTB-RAB5A) 0 | phenotypically active (HepG2-CANX-COX4 [4]) 0 | phenotypically active (HepG2-GM130-SQSTM1) 0 | phenotypically active (HepG2-TP53BP1-CLTA [5]) 0 | phenotypically active (HepG2-TUBA1B-RELA) 0 | phenotypically active (WPMY1-ACTB-RAB5A) 0 | phenotypically active (WPMY1-CANX-COX4) 0 | phenotypically active (WPMY1-GM130-SQSTM1) 0 | phenotypically active (WPMY1-TP53BP1-CLTA) 0 | phenotypically active (WPMY1-TUBA1B-RELA) 0

COc1ccc2c(c1O)-c1c(OC)c(OC)cc3c1[C@H](C2)N(C)CC3 [Isocorydine (+)]
inactive: phenotypically active (A549-ACTB-RAB5A [1]) 0 | phenotypically active (A549-CANX-COX4) 0 | phenotypically active (A549-GM130-SQSTM1 [2]) 0 | phenotypically active (A549-TP53BP1-CLTA) 0 | phenotypically active (A549-TUBA1B-RELA [3]) 0 | phenotypically active (HepG2-ACTB-RAB5A) 0 | phenotypically active (HepG2-CANX-COX4 [4]) 0 | phenotypically active (HepG2-GM130-SQSTM1) 0 | phenotypically active (HepG2-TP53BP1-CLTA [5]) 0 | phenotypically active (HepG2-TUBA1B-RELA) 0 | phenotypically active (WPMY1-ACTB-RAB5A) 0 | phenotypically active (WPMY1-CANX-COX4) 0 | phenotypically active (WPMY1-GM130-SQSTM1) 0 | phenotypically active (WPMY1-TP53BP1-CLTA) 0 | phenotypically active (WPMY1-TUBA1B-RELA) 0

C[C@@H]1O[C@H](C[N+](C)(C)C)C[C@H]1O [(+)-Muscarine iodide]
inactive: phenotypically active (A549-ACTB-RAB5A [1]) 0 | phenotypically active (A549-CANX-COX4) 0 | phenotypically active (A549-GM130-SQSTM1 [2]) 0 | phenotypically active (A549-TP53BP1-CLTA) 0 | phenotypically active (A549-TUBA1B-RELA [3]) 0 | phenotypically active (HepG2-ACTB-RAB5A) 0 | phenotypically active (HepG2-CANX-COX4 [4]) 0 | phenotypically active (HepG2-GM130-SQSTM1) 0 | phenotypically active (HepG2-TP53BP1-CLTA [5]) 0 | phenotypically active (HepG2-TUBA1B-RELA) 0 | phenotypically active (WPMY1-ACTB-RAB5A) 0 | phenotypically active (WPMY1-CANX-COX4) 0 | phenotypically active (WPMY1-GM130-SQSTM1) 0 | phenotypically active (WPMY1-TP53BP1-CLTA) 0 | phenotypically active (WPMY1-TUBA1B-RELA) 0

Cc1ccc(-c2nc3ccc(C)cn3c2CC(=O)N(C)C)cc1 [zolpidem]
inactive: phenotypically active (A549-ACTB-RAB5A [1]) 0 | phenotypically active (A549-CANX-COX4) 0 | phenotypically active (A549-GM130-SQSTM1 [2]) 0 | phenotypically active (A549-TP53BP1-CLTA) 0 | phenotypically active (A549-TUBA1B-RELA [3]) 0 | phenotypically active (HepG2-ACTB-RAB5A) 0 | phenotypically active (HepG2-CANX-COX4 [4]) 0 | phenotypically active (HepG2-GM130-SQSTM1) 0 | phenotypically active (HepG2-TP53BP1-CLTA [5]) 0 | phenotypically active (HepG2-TUBA1B-RELA) 0 | phenotypically active (WPMY1-ACTB-RAB5A) 0 | phenotypically active (WPMY1-CANX-COX4) 0 | phenotypically active (WPMY1-GM130-SQSTM1) 0 | phenotypically active (WPMY1-TP53BP1-CLTA) 0 | phenotypically active (WPMY1-TUBA1B-RELA) 0

C=C1[C@@H](O)C2C=CC[C@H](C)C(=O)[C@](C)(O)C=C[C@@H](OC(C)=O)[C@]23C(=O)N[C@H](Cc2ccccc2)[C@@H]3[C@@H]1C (stereo not given in full) [Cytochalasin D]
≤ 0.3 µM: lowest phenotypically active concentration (A549-ACTB-RAB5A [6]) | lowest phenotypically active concentration (A549-GM130-SQSTM1 [7]) | lowest phenotypically active concentration (A549-TUBA1B-RELA [8]) | lowest phenotypically active concentration (HepG2-CANX-COX4 [9]) | lowest phenotypically active concentration (HepG2-TP53BP1-CLTA [10])
active: phenotypically active (A549-ACTB-RAB5A [1]) 1 | phenotypically active (A549-CANX-COX4) 1 | phenotypically active (A549-GM130-SQSTM1 [2]) 1 | phenotypically active (A549-TP53BP1-CLTA) 1 | phenotypically active (A549-TUBA1B-RELA [3]) 1 | phenotypically active (HepG2-ACTB-RAB5A) 1 | phenotypically active (HepG2-CANX-COX4 [4]) 1 | phenotypically active (HepG2-GM130-SQSTM1) 1 | phenotypically active (HepG2-TP53BP1-CLTA [5]) 1 | phenotypically active (HepG2-TUBA1B-RELA) 1 | phenotypically active (WPMY1-ACTB-RAB5A) 1 | phenotypically active (WPMY1-CANX-COX4) 1 | phenotypically active (WPMY1-GM130-SQSTM1) 1 | phenotypically active (WPMY1-TP53BP1-CLTA) 1 | phenotypically active (WPMY1-TUBA1B-RELA) 1

CCN(CC)C(C)C(=O)c1ccccc1 (stereo not given) [amfepramone]
inactive: phenotypically active (A549-ACTB-RAB5A [1]) 0 | phenotypically active (A549-CANX-COX4) 0 | phenotypically active (A549-GM130-SQSTM1 [2]) 0 | phenotypically active (A549-TP53BP1-CLTA) 0 | phenotypically active (A549-TUBA1B-RELA [3]) 0 | phenotypically active (HepG2-ACTB-RAB5A) 0 | phenotypically active (HepG2-CANX-COX4 [4]) 0 | phenotypically active (HepG2-GM130-SQSTM1) 0 | phenotypically active (HepG2-TP53BP1-CLTA [5]) 0 | phenotypically active (HepG2-TUBA1B-RELA) 0 | phenotypically active (WPMY1-ACTB-RAB5A) 0 | phenotypically active (WPMY1-CANX-COX4) 0 | phenotypically active (WPMY1-GM130-SQSTM1) 0 | phenotypically active (WPMY1-TP53BP1-CLTA) 0 | phenotypically active (WPMY1-TUBA1B-RELA) 0

CC1=C(O)C(=O)[C@@H]2O[C@@H]2C1=O [(-)-Terreic acid]
inactive: phenotypically active (A549-ACTB-RAB5A [1]) 0 | phenotypically active (A549-CANX-COX4) 0 | phenotypically active (A549-GM130-SQSTM1 [2]) 0 | phenotypically active (A549-TP53BP1-CLTA) 0 | phenotypically active (A549-TUBA1B-RELA [3]) 0 | phenotypically active (HepG2-ACTB-RAB5A) 0 | phenotypically active (HepG2-CANX-COX4 [4]) 0 | phenotypically active (HepG2-GM130-SQSTM1) 0 | phenotypically active (HepG2-TP53BP1-CLTA [5]) 0 | phenotypically active (HepG2-TUBA1B-RELA) 0 | phenotypically active (WPMY1-ACTB-RAB5A) 0 | phenotypically active (WPMY1-CANX-COX4) 0 | phenotypically active (WPMY1-GM130-SQSTM1) 0 | phenotypically active (WPMY1-TP53BP1-CLTA) 0 | phenotypically active (WPMY1-TUBA1B-RELA) 0

Cc1sc2c(c1C)C(c1ccc(Cl)cc1)=N[C@@H](CC(N)=O)c1nnc(C)n1-2
≤ 0.3 µM: lowest phenotypically active concentration (A549-ACTB-RAB5A [6]) | lowest phenotypically active concentration (A549-GM130-SQSTM1 [7]) | lowest phenotypically active concentration (A549-TUBA1B-RELA [8]) | lowest phenotypically active concentration (HepG2-CANX-COX4 [9]) | lowest phenotypically active concentration (HepG2-TP53BP1-CLTA [10])
active: phenotypically active (A549-ACTB-RAB5A [1]) 1 | phenotypically active (A549-CANX-COX4) 1 | phenotypically active (A549-GM130-SQSTM1 [2]) 1 | phenotypically active (A549-TP53BP1-CLTA) 1 | phenotypically active (A549-TUBA1B-RELA [3]) 1 | phenotypically active (HepG2-ACTB-RAB5A) 1 | phenotypically active (HepG2-CANX-COX4 [4]) 1 | phenotypically active (HepG2-GM130-SQSTM1) 1 | phenotypically active (HepG2-TP53BP1-CLTA [5]) 1 | phenotypically active (HepG2-TUBA1B-RELA) 1 | phenotypically active (WPMY1-ACTB-RAB5A) 1 | phenotypically active (WPMY1-CANX-COX4) 1 | phenotypically active (WPMY1-GM130-SQSTM1) 1 | phenotypically active (WPMY1-TP53BP1-CLTA) 1 | phenotypically active (WPMY1-TUBA1B-RELA) 1
